Molecules are shown by their SMILES. Records with an inconclusive call do not appear. Entries that show only a call come without a potency. The source made the active and inactive calls. The call rests on the fitted dose curve.

Vitamin D3 receptor (Homo sapiens), sequence (P11473 whole entry, looked up): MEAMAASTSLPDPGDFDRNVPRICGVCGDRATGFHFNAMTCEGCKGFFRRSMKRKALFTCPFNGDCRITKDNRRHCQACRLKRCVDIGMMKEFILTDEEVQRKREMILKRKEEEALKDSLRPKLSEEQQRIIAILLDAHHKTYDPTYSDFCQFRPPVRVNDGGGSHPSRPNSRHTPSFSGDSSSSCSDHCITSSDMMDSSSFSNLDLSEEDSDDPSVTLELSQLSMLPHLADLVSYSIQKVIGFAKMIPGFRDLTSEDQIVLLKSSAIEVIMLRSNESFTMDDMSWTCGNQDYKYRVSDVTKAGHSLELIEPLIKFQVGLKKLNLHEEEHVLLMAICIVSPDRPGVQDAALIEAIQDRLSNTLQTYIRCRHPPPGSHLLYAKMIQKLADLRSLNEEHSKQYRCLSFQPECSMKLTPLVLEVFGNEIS

The target in this test is Vitamin D3 receptor (Homo sapiens) (UniProt P11473). Briefly: qHTS assay to identify small molecule agonists of the vitamin D receptor (VDR) signaling pathway (AID 743222). The following applies: HEK293T VDR-UAS-bla, beta-lactamase FRET ratio, 16 h; series mostly up to 63.5 µM. The source says:
National Center for Advancing Translational Sciences [NCATS]
NIH Chemical Genomics Center [NCGC]
U.S. Environmental Protection Agency [EPA]
National Institutes of Environmental Health Sciences [NIEHS]
National Toxicology Program [NTP]
U.S. Food and Drug Administration [FDA]
The vitamin D receptor (VDR), a member of nuclear hormone receptor superfamily, plays a critical role in calcium homeostasis and bone metabolism. It is also involved in cell differentiation and growth, and thrombogenicity.
Tox21 Assay Protocol Summary:
VDR-bla cells were dispensed at 2,000 cells/6 uL/well into black wall/clear-bottom 1536-well plates using a Multidrop Combi (Thermo Fisher Scientific, Waltham, MA) dispenser. After the assay plates were incubated at a 37C and 5% CO2 for 4 h, 23 nL of compounds dissolved in DMSO, positive controls or DMSO only was transferred to the assay plate by a Pintool station (Kalypsys, San Diego, CA). The plates were incubated at 37C and 5% CO2 for 16 h. After 1 uL of LiveBLAzerTM B/G FRET substrate was added using a Bioraptr Flying Reagent Dispenser (FRD) workstation (Beckman Coulter, Indianapolis, IN, USA), the plates were incubated at room temperature for 2 h, and fluorescence intensity was measured by an Envision plate reader (PerkinElmer, Shelton, CT).
Background: Quantitative high-throughput screening tests each substance at several concentrations.
For `Cc1cc(C)cc(N)c1`, the Potency entry was “inactive”.
For `Cc1ccccc1S` the value was “inactive”; for `O=C(O)c1ccc(OCCCOc2ccc(C(=O)O)cc2)cc1`, “inactive”.
`C=C1c2cccc(O)c2C(O)=C2C(=O)[C@]3(O)C(O)=C(C(N)=O)C(=O)[C@@H](N(C)C)[C@@H]3[C@@H](O)[C@H]12`: the Potency entry is “inactive”.
For `CCCCCC#CC(=O)OC` the value was “inactive”; for `OC1(c2ccccc2)CCNCC1`, “inactive”; for `Nc1ncnc2c1ncn2[C@H]1CC[C@@H](CO)O1`, “inactive”.
For `CCOC(=O)c1ccc(OCCN2C[C@H](O)[C@@H](O)[C@H](O)[C@H]2CO)cc1` the value was “inactive”; for `C1COC1`, “inactive”; for `O=C(OC(=O)c1ccccc1)c1ccccc1`, “inactive”.
For `CN(C)CCN1C(=O)c2ccccc2N(C)c2ccccc21` the value was “inactive”; for `O=C1CCCCCCCCCCOCCCCO1`, “inactive”.
Turning to `O=[N+]([O-])c1ccc(O/N=C/c2cc(Br)c(O)c(Br)c2)c([N+](=O)[O-])c1`, the Potency entry was “inactive”.
The same measure for `CN(C)CCC=C1c2ccccc2C=Cc2ccccc21`: “inactive”.
For `COc1cc(Nc2c(C#N)cnc3cc(OCCCN4CCN(C)CC4)c(OC)cc23)c(Cl)cc1Cl` the value was “inactive”.
For `Clc1ccc(Nc2nnc(Cc3ccncc3)c3ccccc23)cc1` the value was “inactive”; for `CC(CN(C)C)C(C)(O)Cc1ccc(Cl)cc1` (stereo not given), “inactive”; for `O=C(O)c1cccc(-c2noc(-c3ccccc3F)n2)c1`, “inactive”.
As to `CC(C)(C)C(=O)C(=O)O`, the Potency result is “inactive”.
For the compound `CCCCC(CC)COP(=O)(O)O` (stereo not given), the Potency result was “inactive”.
The same measure for `O=C(/C=C/c1ccc(O)c(O)c1)O[C@@H]1C[C@@](OC(=O)/C=C/c2ccc(O)c(O)c2)(C(=O)O)C[C@@H](O)[C@@H]1O`: “inactive”; for `FC(F)(F)c1ccccc1Cl`: “inactive”.
For `CO/N=C(/C(=O)N[C@@H]1C(=O)N2C(C(=O)O)=C(COC(N)=O)CS[C@H]12)c1ccco1` the value was “inactive”; for `O=C1NCCN1CCO`, “inactive”; for `NC(=O)c1ccncc1`, “inactive”.
The same measure for `CCCCC(CC)CN` (stereo not given): “inactive”; for `C[C@@H](CN(C)C)CN1c2ccccc2Sc2ccccc21`: “inactive”.
In the case of `O=C(O)CCC(=O)C(=O)O`, the Potency entry is “inactive”.
The same measure for `O=C1c2ccccc2C(=O)C1(O)O`: “inactive”; for `C[C@]1(Cn2ccnn2)[C@H](C(=O)O)N2C(=O)C[C@H]2S1(=O)=O`: “inactive”.
For `CCC(OCCCOC)OC(C)=O` (stereo not given), the Potency result is “inactive”.
The same measure for `CCCCCCC(C)(C)C(=O)O`: “inactive”; for `CC(=O)OCC(=O)NCCCOc1cccc(CN2CCCCC2)c1`: “inactive”.
With `CCC1CO1` (stereo not given), the Potency result is “inactive”.
The same measure for `C=C1CCC2CC1C2(C)C` (stereo not given): “inactive”.
The same measure for `NCCNCCO`: “inactive”; for `CCOC(=O)/C=C/C(=O)OCC`: “inactive”; for `O=c1[nH]ncc2ccccc12`: “inactive”.
For `Cc1cc(O)ccc1O` the value was “inactive”; for `O=C1c2ccccc2C(=O)C1c1nc2ccccc2c(Br)c1O`, “inactive”.
